Rows were chosen to be rich in hits. Some 4.9% of all compounds tested hit in one or more screens of this group.
TIM10 inh – TIM10 yeast growth inhibition; inhibition, % at 10 µM; S. cerevisiae TIM10 strain growth, BacTiter-Glo luminescence, 24 h; hit rate 1.4% among 330,000;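 active = inhibition of 40% or more at the single tested concentration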;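 note: wild-type TIM10 isogenic control strain grown at permissive 25 °C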
NALP1 inh – NALP1 inhibition; S. cerevisiae NALP1/ASC/caspase-1 growth, X-gal OD620, 72 h; inhibition, % at 10 µM; hit rate 0.61% among 280,000; in the data active = inhibition mostly above about 24%, no sharp cut-off; inactive = mostly below about 32%
tim10-1 inh – growth inhibitors of tim10-1 mutant yeast; S. cerevisiae tim10-1 ts strain growth, BacTiter-Glo, 24 h; inhibition, % at 20 µM; hit rate 2.2% among 330,000; AID 463190;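 active = inhibition of at least 40%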;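 note: mutant grown at 25 °C; 0% = DMSO wells with yeast and 100% = wells holding no yeast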
SKKanGAS inh – blocks kanamycin growth of S. pyogenes SKKanGAS strain; AID 1662; hit rate 1.3% among 300,000; BacTiter-Glo, 6 h; inhibition, % at 7.5 µM;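 active = mean replicate score, as percent of positive control median, at least 50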;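 note: strain carries kanamycin resistance gene driven by streptokinase promoter and grows in 40 µg/ml kanamycin; loss of luminescence reflects streptokinase promoter inhibition or plain growth inhibition; 0% = median of DMSO wells and 100% = positive control at its reference dose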
tim23-1 inh – inhibits growth of tim23-1 mutant yeast | S. cerevisiae tim23-1 growth, BacTiter-Glo luminescence, 24 h | inhibition, % at 20 µM | hit rate 1.3% among 330,000 | AID 463212;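 active = growth inhibition of the mutant yeast at or above 50%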;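 note: temperature-sensitive mutant grown at 25 °C; plate controls were DMSO-treated mutant yeast for no effect and medium wells lacking yeast for full effect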
NLRP3 yeast inh – inhibitors of NALP3 inflammasome in yeast | inhibition, % at 10 µM | Yeast reconstituted NLRP3/ASC/caspase-1, beta-gal luminescence, 24 h | hit rate 0.39% among 330,000;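 active = inhibition of 50% or more; inactive = inhibition below 50%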;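 note: plate controls were induced DMSO wells for no effect and uninduced yeast grown without galactose for full effect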
tim10-1 confirm – confirmation of tim10-1 mutant yeast growth inhibitors | shares compounds with tim10-1 inh | S. cerevisiae tim10-1 ts strain growth, BacTiter-Glo, 24 h | inhibition, % at 20 µM | hit rate 56% among 7,400;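 active = inhibition of yeast growth at or above a set limit in either of two repeat tests at 20 µM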;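 note: tim10-1 mutant grown at permissive 25 °C to find synthetic lethal compounds; 0% = DMSO yeast wells and 100% = medium wells without yeast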
TIM10 conf – confirmation of TIM10 yeast growth inhibitors | inhibition, % at 10 µM | shares compounds with TIM10 inh | hit rate 63% among 4,600 | S. cerevisiae tim10 strain growth, BacTiter-Glo luminescence, 24 h;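 active = inhibition of yeast growth at or above a set limit in either of two replicates at 10 µM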;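 note: this counterscreen used the strain with wild-type TIM10; 0% = yeast with DMSO and 100% = medium wells lacking yeast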
tim23-1 confirm – tim23-1 yeast growth inhibition, confirmed; shares compounds with tim23-1 inh; S. cerevisiae tim23-1 growth, BacTiter-Glo luminescence, 24 h; inhibition, % at 20 µM; hit rate 83% among 4,400;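 active = inhibition above about 39% in either of two replicate wells at 20 µM, limit read from the data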;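 note: temperature-sensitive tim23-1 mutant grown at 25 °C; 0% = DMSO wells with yeast and 100% = medium wells without yeast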
The depositor's hits bear a star; . = no result given.

SMILES	TIM10 inh	NALP1 inh	tim10-1 inh	SKKanGAS inh	tim23-1 inh	NLRP3 yeast inh	tim10-1 confirm	TIM10 conf	tim23-1 confirm
CCC(=NCc1cccnc1)c1c(O)n(Cc2ccccc2)c(=O)[nH]c1=O	-16	4	2	.	-21	17	.	.	.
CCn1nc(/C=C/c2ccccc2)nc2c(=O)n(C)c(=O)nc1-2	96*	-2	93*	5	93*	22	95*	98*	91*
CCC(=O)OC1(c2ccccc2)C(C)CN(C)CC1C (configuration not stated)	-7	9	-1	5	19	-10	.	.	.
Cc1ccc(NC(=O)CN2C(=O)CN=C(c3ccccc3)c3cc(Cl)ccc32)cc1	11	21	45*	4	61*	19	20	.	52*
CCSc1cc(C2C(C#N)=C(N)Oc3n[nH]c(C)c32)c(C)o1 (configuration not stated)	48*	-1	63*	2	10	14	47*	45*	.
COC1=CC=C2[C@H]3Cc4ccc(OC)c5c4[C@@]2(CCN3C)[C@H]1O5	3	17	0	2	4	20	.	.	.
COc1cccc(N2C(=O)NC(=O)/C(=C/c3ccc([N+](=O)[O-])s3)C2=O)c1	87*	.	73*	12	65*	2	69*	29	78*
COc1ccccc1N1C(=O)NC(=O)C(CCc2ccncc2)(CCc2ccncc2)C1=O	-5	11	-3	-4	-16	19	.	.	.
O=C1NC(=O)N(Cc2ccco2)C(=O)/C1=C\c1cccn1CCOc1ccc(Cl)cc1	41*	30	47*	-6	44	10	41*	39*	.
CC[n+]1c(/C=C/C=C/c2ccc(N(C)C)cc2)sc2ccccc21	82*	8	85*	30	83*	13	90*	74*	82*
Cc1ccc(/C=C2\C(=O)NC(=S)N(c3ccc(F)cc3)C2=O)s1	43*	-2	70*	14	55*	-7	36*	38*	72*
COc1cc(/C=C/[N+](=O)[O-])ccc1O	19	94*	43*	3	77*	23	18	.	76*
CCCCn1c(O)c(C(CC)=NCc2cc(OC)cc(OC)c2)c(=O)[nH]c1=O	13	12	20	-2	18	14	.	.	.
CN(C)c1ccc(/C=C/C=C/c2sc3ccccc3[n+]2C)cc1	22	11	7	19	27	7	.	.	.
C=CCn1c(=O)c(C=Nc2c(OC)cccc2[N+](=O)[O-])c(O)n(CCCC)c1=O	13	31	17	5	-6	1	.	.	.
CCOC(=O)c1ccc(N2C(=O)CC(N3CC=C(c4ccc(F)cc4)CC3)C2=O)cc1 (configuration not stated)	57*	5	63*	8	19	-3	62*	44*	.
Cc1ccc(Cn2cc(C=O)c(-c3ccc(C)cc3)n2)cc1	27	50	45*	1	53*	32	35*	.	65*
COC(=O)C(O)(c1ccc(NC(=S)NC(=O)c2ccc(Cl)cc2Cl)c(C)c1)C(F)(F)F (configuration not stated)	23	16	53*	3	59*	18	37*	.	58*
CN1Cc2cccnc2N(C)Cc2cc(Cl)ccc21	23	36	25	4	16	33	.	.	.
COc1cc(/C=C(/C)[N+](=O)[O-])ccc1OCc1ccccc1Cl	52*	84	49*	.	52*	16	36*	44*	71*
CN1CCC23c4c5ccc(O)c4O[C@@H]2[C@H](O)C=CC3C1C5 (some centres not stated)	2	.	-8	.	.	7	.	.	.
OC(Cn1c2ccccc2c2ccccc21)C[n+]1cccc2ccccc21 (configuration not stated)	57*	5	49*	-14	33	23	43*	43*	.
O=[N+]([O-])c1ccc(N2CCNCC2)cc1Sc1ccccn1	-7	32	16	-3	1	20	.	.	.
CCN1/C(=C\C=C\C2=[N+](CC)c3ccccc3C2(C)C)C(C)(C)c2ccccc21	46*	3	42*	58*	58*	28	28	27	40*
COc1ccccc1N1C(=O)NC(=O)/C(=C/c2ccc([N+](=O)[O-])s2)C1=O	73*	.	77*	10	67*	24	68*	19	70*
SMILES	TIM10 inh	NALP1 inh	tim10-1 inh	SKKanGAS inh	tim23-1 inh	NLRP3 yeast inh	tim10-1 confirm	TIM10 conf	tim23-1 confirm
O=C(O)c1ccc(NC(=O)N2C[C@H]3C[C@@H](C2)c2cccc(=O)n2C3)cc1	-2	-3	-7	3	-2	0	.	.	.
N#CC(C#N)=NNc1ccc(-n2ccc(C(F)(F)F)n2)cc1	48*	.	50*	31	51*	38	59*	23	61*
Nc1ccncc1Cl	7	14	-3	-5	4	16	.	.	.
Cc1cc(C)n(-c2ccc(NN=C(C#N)C#N)cc2)n1	27	24	24	12	36	9	.	.	.
CCCC[N+]1(C)[C@@H]2CC(OC(=O)[C@H](CO)c3ccccc3)C[C@H]1[C@@H]1O[C@@H]12 (some centres not stated)	-5	1	5	-5	1	24	.	.	.
CC(=O)Nc1ccc(C(c2c(O)c3ccccc3oc2=O)c2c(C)n(C)n(-c3ccccc3)c2=O)cc1 (configuration not stated)	0	-1	3	9	3	-14	.	.	.
COc1cc(C=C2C(=O)NC(=O)NC2=O)ccc1OCc1ccc([N+](=O)[O-])cc1	.	4	.	.	.	.	.	.	.
COc1ccc(N2C(=O)NC(=O)/C(=C/c3ccc([N+](=O)[O-])s3)C2=O)cc1	90*	.	62*	15	61*	7	71*	69*	76*
FC(F)(F)c1ccccc1CNCCc1c[nH]c2ccccc12	61*	7	43*	29	35	35	62*	60*	.
NP(=O)(OCC(F)(F)F)Oc1ccc(Cl)cc1 (configuration not stated)	3	17	3	3	7	30	.	.	.
COP(=O)(OC)C(NC(=O)/C=C/c1ccccc1)C(Cl)(Cl)Cl (configuration not stated)	12	5	-9	-1	-1	3	.	.	.
COC(=O)C1=C(c2cccc(C#N)c2)C[C@@H]2CC[C@H]1N2C(=O)N1CCC(O)CC1	-7	.	-9	.	-9	20	.	.	.
CC(C)OCCCNC(=O)c1c(N)n(CC2CCCO2)c2nc3ccccc3nc12 (configuration not stated)	18	15	29	-2	30	-5	.	.	.
